# Reference: the supplement of paper PMC13380429
# Structures can show the parent of a compound that is named as a salt.
# Tests used:
# [1] = tested on: Vero E6 infected with SARS-CoV-2; test: morphology score (similarity to uninfected cells); higher = more like uninfected cells; conditions: 24 h
# [2] = tested on: Vero E6 infected with SARS-CoV-2; test: SARS-CoV-2 infection rate relative to infected DMSO; higher = more infection, active = 60 or less; conditions: 24 h
Compound,morphology score [1],SARS-CoV-2 infection rate [2]
COc1ccc(C(=O)Nc2sc3c(c2C(N)=O)CCCC3)cc1OC (10 µM),-0.0466,96.5% (inactive)
CS(=O)(=O)OC[C@H](O)[C@@H](O)COS(C)(=O)=O [treosulfan] (10 µM),-0.204,118% (inactive)
CCOC(=O)c1ccc(N)cc1 [benzocaine] (10 µM),-0.0142,112% (inactive)
Cn1c(=O)n(-c2ccc(C(C)(C)C#N)cc2)c2c3cc(-c4cnc5ccccc5c4)ccc3ncc21 (10 µM),0.0712,98% (inactive)
CC(C)C[C@H](NC(=O)[C@H](CCc1ccccc1)NC(=O)CN1CCOCC1)C(=O)N[C@@H](Cc1ccccc1)C(=O)N[C@@H](CC(C)C)C(=O)[C@@]1(C)CO1 [carfilzomib] (0.833333 µM),0.00273,42% (active)
COc1ccc(Cl)cc1NC(=O)Nc1cc(C)nc2ccccc12 (10 µM),0.148,96.5% (inactive)
CC1(C)N=C(N)N=C(N)N1OCCCOc1cc(Cl)c(Cl)cc1Cl (10 µM),0.205,89.5% (inactive)
CC[C@]12CCCN3CCc4c(n(c5ccccc45)C(=O)C1)[C@@H]32 [vinburnine] (10 µM),-0.0662,99.5% (inactive)
COc1cc2c(cc1OC)-c1cc3ccc(OC)c(OC)c3c[n+]1CC2 [palmatine-chloride] (10 µM),0.189,92% (inactive)
CC1C=CC=CCCC=CC=CC=CC=CC(OC2OC(C)C(O)C(N)C2O)CC2OC(O)(CC(O)C(O)CCC(O)CC(O)CC(O)CC(=O)OC(C)C(C)C1O)CC(O)C2C(=O)O (stereo not given) [nystatin] (10 µM),-0.0648,116% (inactive)
O=C(c1cncc(Br)c1)N1CCC(N2CCCC2)CC1 (10 µM),0.146,108% (inactive)
CCCCCCc1ccc(O)cc1O [hexylresorcinol] (10 µM),0.199,88% (inactive)
CC(=O)O[C@]1(C(C)=O)CC[C@H]2[C@@H]3C=C(C)C4=CC(=O)CC[C@]4(C)[C@H]3CC[C@@]21C [megestrol-acetate] (10 µM),0.21,100% (inactive)
CCN1CCCC1=O [1-ethyl-2-pyrrolidone] (10 µM),0.128,104% (inactive)
Cc1cc(Nc2ccc(NC(=O)c3ccc(Nc4ccnc5ccccc45)cc3)cc2)nc(N)n1 (0.833333 µM),-0.0128,104% (inactive)
CC(C)c1ccc(NC(=O)c2cccs2)c(-c2nc3ccccc3[nH]c2=O)c1 (10 µM),0.23,83% (inactive)
O=C1CCC2CCC(=O)N12 [rolziracetam] (10 µM),-0.0425,106% (inactive)
NC(=O)Nc1cc(-c2cccc(F)c2)sc1C(=O)N[C@H]1CCCNC1 (0.833333 µM),0.11,106% (inactive)
CCCOc1ccc(Br)cc1-c1cc(-c2ccc(Cl)cc2)[nH]c1-c1ccncc1 (10 µM),0.113,100% (inactive)
O=C(NCC1CCCCN1)c1cc(OCC(F)(F)F)ccc1OCC(F)(F)F (stereo not given) [flecainide] (10 µM),0.193,87.5% (inactive)

Compound,morphology score [1],SARS-CoV-2 infection rate [2]
CN1CCOC(c2ccccc2)c2ccccc2C1 (stereo not given) [nefopam] (10 µM),0.0314,108% (inactive)
O=C(Nc1ccccc1)N1CCC(Cc2cnc3ccccc3c2)CC1 (10 µM),-0.147,104% (inactive)
CCCC(=O)C1(c2ccccc2)CCN(C(=O)[C@@H](Cc2ccc(OC)cc2)NC(=O)[C@@H](N)Cc2cncn2C)CC1 (10 µM),0.106,98% (inactive)
N#CCNC(=O)c1ccc(-c2ccnc(Nc3ccc(N4CCOCC4)cc3)n2)cc1 (0.833333 µM),0.412,103% (inactive)
O=C(O)c1cc(/N=N/c2ccc(S(=O)(=O)Nc3ccccn3)cc2)ccc1O [sulfasalazine] (10 µM),0.0447,105% (inactive)
COc1ccc(CCNCc2ccc(OCc3ccc(Cl)nc3)c(OC)c2)cc1OC (10 µM),0.078,98% (inactive)
Cc1c(N)nc([C@H](CC(N)=O)NC[C@H](N)C(N)=O)nc1C(=O)N[C@H](C(=O)N[C@H](C)[C@@H](O)[C@H](C)C(=O)N[C@H](C(=O)NCCc1nc(-c2nc(C(=O)NCCC[S+](C)C)cs2)cs1)[C@@H](C)O)[C@@H](OC1OC(CO)C(O)C(O)C1OC1OC(CO)C(O)C(OC(N)=O)C1O)c1cnc[nH]1 (stereo not given in full) [bleomycin] (10 µM),0.0285,100% (inactive)
CN(C)c1ccc2nc3ccc(=[N+](C)C)cc-3sc2c1 [methylene-blue] (0.833333 µM),0.152,104% (inactive)
CCN(CC)CCCC(C)Nc1nc(C)cc(Nc2ccc3nc(C)cc(N)c3c2)n1 (stereo not given) (10 µM),-0.115,110% (inactive)
CC(C)(Oc1ccc(Cl)cc1)C(=O)OCCOC(=O)c1cccnc1 [etofibrate] (10 µM),0.105,105% (inactive)
c1ccc2c(Oc3nc(Nc4ccc(N5CCOCC5)cc4)c4ncn(C5CCCCC5)c4n3)cccc2c1 [purmorphamine] (10 µM),-0.227,113% (inactive)
CCCCCCCC(=O)N[C@H](CN1CCCC1)[C@H](O)c1ccc2c(c1)OCCO2 [eliglustat] (10 µM),0.2,92.5% (inactive)
COc1cccc(CCc2ccccc2OCC(CN(C)C)OC(=O)CCC(=O)O)c1 (stereo not given) [sarpogrelate] (10 µM),0.198,100% (inactive)
Fc1ccc2c(CCNCc3cccc(OCC(F)(F)C(F)F)c3)c[nH]c2c1 [idalopirdine] (10 µM),-0.145,114% (inactive)
COC(=O)C1=C(C)NC(C)=C(C(=O)OCC(C)C)C1c1ccccc1[N+](=O)[O-] (stereo not given) [nisoldipine] (0.833333 µM),-0.0369,112% (inactive)
OC[C@H]1O[C@@H](c2ccc(F)c(Cc3cc4ccccc4s3)c2)[C@H](O)[C@@H](O)[C@@H]1O [ipragliflozin-L-proline] (10 µM),0.0125,110% (inactive)
C=C1C(=O)O[C@@H]2/C=C(\C)CC/C=C(\C)CC[C@@H]12 [costunolide] (10 µM),0.222,78.5% (inactive)
CC1(CN2CCC(n3c(=O)[nH]c4ccccc43)CC2)OCc2ccccc2-n2cccc21 (stereo not given) [zaldaride] (10 µM),-0.152,112% (inactive)
COc1cc(C)c(/C=C/C(C)=C/C=C/C(C)=C/C(=O)O)c(C)c1C [acitretin] (10 µM),-0.0971,116% (inactive)
COc1ccc(CCN2CCN(CCCc3ccccc3)CC2)cc1OC [cutamesine] (10 µM),-0.0482,106% (inactive)

Compound,morphology score [1],SARS-CoV-2 infection rate [2]
CCC(C)SSc1ncc[nH]1 (stereo not given) (10 µM),-0.172,95% (inactive)
Cc1nc2c(O)cccc2c(=O)[nH]1 (10 µM),-0.0261,114% (inactive)
N[C@@H](Cc1cc(CP(=O)(O)O)cc(-c2ccccc2Cl)c1)C(=O)O (10 µM),0.0155,97.5% (inactive)
CC/C(=C(\c1ccc(O)cc1)c1ccc(OCCNC)cc1)c1ccccc1 [Endoxifen HCl] (10 µM),0.817,26% (active)
N[C@@H]1CONC1=O [cycloserine-(D)] (10 µM),0.0631,92.5% (inactive)
CC[C@]1(O)C[C@@H]2CN(CCc3c([nH]c4ccccc34)[C@@](C(=O)OC)(c3cc4c(cc3OC)N(C)[C@H]3[C@@](O)(C(N)=O)[C@H](O)[C@]5(CC)C=CCN6CC[C@]43[C@@H]65)C2)C1 [vindesine] (10 µM),-0.107,103% (inactive)
CO[C@@]1(NC(=O)Cc2cccs2)C(=O)N2C(C(=O)O)=C(COC(N)=O)CS[C@@H]21 [cefoxitin] (10 µM),0.228,100% (inactive)
Cc1ccc(C(=O)C(C)CN2CCCCC2)cc1 (stereo not given) [tolperisone] (10 µM),0.383,83.5% (inactive)
Cc1nc(C#Cc2ccnc(Cl)c2)c(C)n1-c1ccc(F)cc1 [basimglurant] (10 µM),0.114,112% (inactive)
COc1ccc(N(C(=O)Oc2c(C)cccc2C)c2ccnc(Nc3ccc(N4CCN(C)CC4)cc3)n2)c(OC)c1 (10 µM),0.0671,111% (inactive)
O=C(Nc1ccc(-c2ccncc2)cc1)N[C@H](CO)c1ccccc1 (0.833333 µM),0.489,94% (inactive)
CNNCc1ccc(C(=O)NC(C)C)cc1 [procarbazine] (10 µM),0.133,106% (inactive)
O=C(c1ccccc1)c1ccc2n1CCC2C(=O)O (stereo not given) [ketorolac] (10 µM),0.000781,107% (inactive)
CN1CCc2nc(C(=O)N[C@@H]3C[C@@H](C(=O)N(C)C)CC[C@@H]3NC(=O)C(=O)Nc3ccc(Cl)cn3)sc2C1 [edoxaban] (10 µM),0.0662,94.5% (inactive)
C=C(C)[C@@H]1[C@H]2OC(=O)[C@@H]1[C@]1(O)C[C@H]3O[C@]34C(=O)O[C@H]2[C@]14C [picrotoxinin] (10 µM),0.0677,116% (inactive)
Nc1ccc(S(N)(=O)=O)cc1 [sulfanilamide] (10 µM),0.0892,103% (inactive)
COc1nc(N)nc2c1ncn2[C@@H]1O[C@H](CO)[C@@H](O)[C@@H]1O [nelarabine] (10 µM),-0.0124,109% (inactive)
Nc1c(CC(=O)O)cccc1C(=O)c1ccc(Br)cc1 [bromfenac] (10 µM),-0.048,104% (inactive)
Cc1c(C)c2c(c(C)c1O)CCC(C)(C)O2 (10 µM),-0.0795,116% (inactive)
Nc1ccc(C(=O)O)c(O)c1 [aminosalicylate] (10 µM),-0.137,106% (inactive)
